Assay results published in ChEMBL document CHEMBL1157539, “Thousands of chemical starting points for antimalarial lead identification” (Nature, 2010).

Tests used:
Format in all cases: functional
Plasmodium falciparum [1] = assay: GSK_TCMDC: Inhibition of Plasmodium falciparum 3D7 in whole red blood cells, using parasite LDH activity as an index of growth. Test compounds present at 2uM
Plasmodium falciparum [2] = assay: GSK_TCMDC: Inhibition of Plasmodium falciparum Dd2 in whole red blood cells, using parasite LDH activity as an index of growth. Test compounds present at 2uM
HepG2 = assay: GSK_TCMDC: Percent inhibition of human HepG2 cell line. Test compounds present at 10uM.

| SMILES | Inhibition (Plasmodium falciparum [1]) | Inhibition (Plasmodium falciparum [2]) | Inhibition (HepG2) |
| --- | --- | --- | --- |
| COCCNCc1cccc(-c2ccc3c(Nc4cc(O)c(Cl)cc4F)ccnc3c2)c1 | 100% | 79% | 0% |
| O=C(Nc1ccc(Cl)cc1)c1ccc(CN2CCCN(CC3CCCCC3)CC2)cc1.O=C(O)C(F)(F)F | 92% | 42% | 48% |
| Cc1cccc2nc(-c3cccc(-c4cccc(CN5CCN(c6ccc(C#N)cn6)CC5)c4)c3)[nH]c12.O=C(O)C(F)(F)F | 94% | 34% | 11% |
| Cc1nccn1CCNC(=O)CN1CCC2(CCC1=O)CC(=O)c1ccccc1O2 (stereo unspecified) | 98% | 4% | 0% |
| Cc1nc(C)c(CC(=O)Nc2ccc(-c3ccc(-c4nc5cc(C(F)(F)F)ccc5[nH]4)s3)cc2)s1 | 90% | 29% | 57% |
| O=C(Nc1ccc2[nH]c(-c3ccc4nc(NC(=O)C5CCCCC5)sc4c3)nc2c1)C1CCCCC1 | 100% | 68% | 84% |
| O=C(Cn1nc(Br)nc1[N+](=O)[O-])NCC1CCCCC1 | 96% | 57% | 0% |
| COc1ccc(-c2nc(NC(=O)Cc3coc4cc(OC)ccc34)sc2C)cc1 | 100% | 77% | 9% |
| CN(C)c1ccc(CN2CCCCC(NC(=O)c3cc(-c4ccccc4Cl)cs3)C2)cc1.O=C(O)C(F)(F)F (stereo unspecified) | 91% | 14% | 10% |
| N#Cc1ccc(N[C@@H](CC2CCCCC2)C(=O)NCc2cc(Cl)cc(Cl)c2)c2ccccc12.O=C(O)C(F)(F)F | 94% | 88% | 34% |
| Cc1cccc2nc(-c3ccc(-c4cccc(NC(=O)CCc5c[nH]cn5)c4)s3)[nH]c12 | 94% | 70% | 2% |
| Cc1ccc(C(=O)Nc2ccc(F)c(F)c2F)cc1S(=O)(=O)N1CCCCC1 | 92% | 69% | 3% |
| COc1cc(NC(=O)c2cc([N+](=O)[O-])ccc2NC(=O)CNC2CCCC(C)C2C)cc(OC)c1 (stereo unspecified) | 97% | 80% | 21% |
| CO/C(=C\C=C\c1cc2cc(Cl)c(Cl)cc2[nH]1)C(=O)NCCCN1CCN(c2cccc(O)c2)CC1 | 91% | 100% | 46% |
| COc1ccc2c(N/N=C/c3ccc([N+](=O)[O-])cc3)ccnc2c1 | 100% | 98% | 0% |
| O=C(Nc1ccc(C(F)(F)F)cc1)c1cccc(S(=O)(=O)NCC2CCCN(CC3CCCCC3)C2)c1.O=C(O)C(F)(F)F (stereo unspecified) | 97% | 4% | 27% |
| COc1cc(CN2CCC(CO)(Cc3cccc(C(F)(F)F)c3)CC2)c(Cl)cc1O | 99% | 64% | 12% |
| COc1cccc(C=NNc2cc(C)nc3c(OC)cccc23)c1 | 99% | 58% | 6% |
| CN(CCCNCc1ccc2ccccc2c1)CCCNCc1ccc2ccccc2c1.Cl | 100% | 79% | 100% |
| O=C(NC(NC(=S)Nc1ccc([N+](=O)[O-])cc1)C(Cl)(Cl)Cl)c1cccc(Cl)c1 (stereo unspecified) | 97% | 100% | 24% |
| CC(=O)N1N=C(c2ccc(Cl)cc2)Sc2c1nc(C1CCCCC1)n2C(C)=O | 100% | 67% | 1% |
| CC(C)COc1ccc(Cl)cc1Cc1ccc(-c2nc3ccc(Br)cc3[nH]2)o1.Cl | 80% | 75% | 19% |
